Compound activity: PubChem BioAssay, several laboratories
CYP2C9 act = human CYP2C9 activators, primary screen, biochemical, luminescence | Cytochrome P450 2C9 (Homo sapiens), P11712 | recombinant CYP2C9, luciferin-H conversion; active compounds read high; factor 1 = untreated enzyme, 0 = blocked | AID 1024, 2008 | 96,000 tested, 1.4% active | activation factor at 5 µM;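 active = activation factor of 2 or more for CYP2C9 at a 5 µM dose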;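 also: 0 = sulfaphenazole-blocked wells and 1 = vehicle-only wells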
Target sequence (P11712 whole entry, looked up): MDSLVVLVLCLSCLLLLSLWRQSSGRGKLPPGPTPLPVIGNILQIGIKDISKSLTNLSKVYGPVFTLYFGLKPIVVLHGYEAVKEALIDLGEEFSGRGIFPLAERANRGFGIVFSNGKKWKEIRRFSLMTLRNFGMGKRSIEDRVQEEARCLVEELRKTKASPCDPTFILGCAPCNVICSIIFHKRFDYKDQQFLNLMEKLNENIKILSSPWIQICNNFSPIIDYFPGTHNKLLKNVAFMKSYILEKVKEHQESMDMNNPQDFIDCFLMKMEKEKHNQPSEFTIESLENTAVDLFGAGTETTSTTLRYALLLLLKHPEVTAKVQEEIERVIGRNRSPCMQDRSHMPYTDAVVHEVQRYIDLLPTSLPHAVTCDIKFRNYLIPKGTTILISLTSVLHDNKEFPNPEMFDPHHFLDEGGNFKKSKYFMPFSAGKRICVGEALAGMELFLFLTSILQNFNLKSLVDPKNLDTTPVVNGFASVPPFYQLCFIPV
CYP2C19 activ = human CYP2C19 activators, primary screen, biochemical, luminescence | Cytochrome P450 2C19 (Homo sapiens), P33261 | recombinant CYP2C19, luciferin-H EGE luminescence; active compounds read high; 0 = fully inhibited enzyme, 1 = untreated enzyme | activation factor at 5 µM | 96,000 tested, under 10 active;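 active = activation factor of at least 2 at 5 µM in the primary screen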;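 also: 0 = wells with 2.5 mM tranylcypromine and 1 = vehicle-only wells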
CYP2C19 inhib = blockers of cytochrome P450 2C19 activity – biochemical, luminescence, ADME assay, primary screen; 96,000 tested, 21% active; CYP2C19 Supersomes, luciferin-H EGE luminescence, 30 min; P33261; AID 778, 2007; inhibition, % at 5 µM;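 active = CYP2C19 inhibition above a set limit at 5 µM in the primary screen, cut at about 50% in these data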;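 also: plate controls were negative control wells for no effect and 2.5 mM tranylcypromine positive control for full effect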
CYP2C9 inh = blockers of cytochrome P450 2C9 activity – biochemical, luminescence, ADME assay, primary screen. P11712. 96,000 tested, 20% active. inhibition, % at 5 µM. AID 777, 2007. CYP2C9 Supersomes, luciferin-H conversion;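 active = blocking of liver enzyme CYP2C9 beyond about 50% at 5 µM, limit read from the data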
Cav32 inh = Cav3.2 calcium influx blockers – cell-based, Fluo-4 calcium fluorescence, FDSS, MLSMR library, primary screen; 100,000 tested, 4% active; B-score at 10 µM; Voltage-dependent T-type calcium channel subunit alpha-1H (Homo sapiens), O95180; AID 449739, 2010; Cav3.2-expressing cells; active compounds read low;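 active = single-dose well whose peak fluorescence ratio is a statistical outlier from its plate by either plate-standardised score or position-corrected B-score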
* = called active by the depositor; nt = no result shown. Hits are enriched below; roughly 27% of the tested compounds scored in any of these assays.

SMILES | CYP2C9 act | CYP2C19 activ | CYP2C19 inhib | CYP2C9 inh | Cav32 inh
FC(F)(F)c1ccc(C2[C@H]3CN(Cc4cccnc4)[C@H](c4ccccc4)C34CC2(c2ccccc2)C4)cc1 (stereo not given in full) | nt | nt | nt | nt | -0.084
O=C(Cc1ccc(Cl)cc1)Nc1ccccc1CO | 0.9 | 0.4 | 55.0* | 6.4 | -0.151
CCOC(=O)c1c(C)c(C(=O)NC2CCCCCC2)c(C)n1C | 1.6 | 1 | -4.4 | -60.4 | 0.595
Cc1nn(C)c(N)c1C(O)(c1nccn1C)C(F)(F)F (stereo not given) | 1 | 1 | -2.4 | 4.2 | -0.0627
CC(=O)N1CCc2cc(S(=O)(=O)NC(CC(C)C)C(=O)N3CCc4ccccc4C3)ccc21 (stereo not given) | 0.6 | 0.7 | 28.5 | 42.6 | 0.789
O=C1OCCN1c1c(-c2ccccc2)c(N2CCOCC2)nc2ccccc12 | nt | nt | nt | nt | -0.444
CCOC(=O)c1ccc(COC(=O)c2ccc(-c3nnc(-c4ccccc4)o3)cc2)o1 | nt | nt | nt | nt | -0.747
COCCn1c(SCC(=O)Nc2sc(C)c(C)c2C#N)nnc1-c1ccc(OC)cc1 | 0.5 | 0.6 | 43.7 | 54.3* | -0.518
COc1ccc(C2N(C(=O)c3ccccc3)CCN2C(=O)c2ccccc2)cc1 | 0.5 | 0.3 | 68.6* | 49.7 | 0.137
O=C(O)CCN1C(=O)/C(=C\c2ccc(-c3nc4ccccc4s3)o2)SC1=S | 0.7 | 1 | -3.5 | 26.1 | 0.736
O=[N+]([O-])c1cccc(-n2nnnc2CN2CCCCCC2)c1 | 0.6 | 0.1 | 94.0* | 43.4 | 0.404
CCCC1COC(Cn2cncn2)(c2ccc(C)cc2)O1 (stereo not given) | 0.5 | 0.4 | 58.3* | 49.2 | 0.0721
Cc1cccc(C)c1NC(=O)CSc1nnc([C@H](C)NC(=O)OC(C)(C)C)o1 | 0.7 | 0.8 | 18.1 | 27.4 | 0.307
CC(C)C1Cc2c(C#N)c(N)sc(=S)c2CO1 (stereo not given) | 0.2 | 0.5 | 50.9* | 84.4* | -2.59
CCCNC(=O)NC(=O)CSc1nnc(-c2ccncc2)n1CC | 0.7 | 0.1 | 94.9* | 27.7 | 0.519
CCc1ccc(OCC(=O)NC(=S)Nc2ccc(F)cc2)c(Br)c1 | 1 | 0.9 | 5.5 | 1.9 | -0.107
Cc1cccc(C)c1OC(=O)CSc1nnc(-c2ccccc2O)o1 | 0.3 | 0.2 | 75.4* | 67.3* | -1.54
c1nc(N2CCC3(CC2)OCCO3)c2c3c(sc2n1)CCCC3 | 0.4 | 0.1 | 85.4* | 62.6* | -0.226
C=CCn1c(-c2cccn(Cc3ccc(Cl)cc3Cl)c2=O)n[nH]c1=S | 0.9 | 0.2 | 80.2* | 5.8 | -1.58
COc1ccc(-c2nnc(SCC(=O)c3cccs3)o2)cc1 | 0.6 | 0.8 | 18.5 | 35.2 | -5.19*
CCCc1cc(-c2ccc(O)c(OCC)c2)c(C#N)c(N)n1 | 0.2 | 0.1 | 90.2* | 82.5* | -0.183
COc1ccc(CCNC(=O)c2[nH]c(C)c(C(C)=O)c2C)cc1 | 0.3 | 0.5 | 50.2* | 72.6* | 0.244
CSc1ccc(S(=O)(=O)NCc2ccc(C)cc2)cc1 | 1.6 | 0.1 | 94.9* | -62.2 | -1.71
CC1CCN(S(=O)(=O)c2ccc(NC(=O)CSc3nnnn3C)cc2)CC1 | 1 | 1 | -2.2 | -0.6 | -0.112
CCC(=O)N(Cc1ccc(S(N)(=O)=O)cc1)C1CC(=O)N(c2ccc(OC)cc2)C1=O (stereo not given) | 1 | 1.1 | -6.0 | 0.2 | -0.00277
SMILES | CYP2C9 act | CYP2C19 activ | CYP2C19 inhib | CYP2C9 inh | Cav32 inh
Cn1c(CNc2ccc(Cl)cc2)nnc1SCc1ccccc1 | 0.4 | 0.7 | 33.9 | 57.4* | -2.33
CC(C)(O)C#Cc1ccc(C(=O)NCc2cccs2)s1 | 0.9 | 1.1 | -7.9 | 6.1 | -0.511
COc1ccc(CNC(=O)/C=C/c2cc([N+](=O)[O-])ccc2OC(F)F)cc1 | 1 | 0.9 | 6.7 | -2.1 | 0.758
O=C(Cc1cccs1)N(Cc1ccco1)C1(C(=O)NC2CCCCC2)CCCCC1 | 0.9 | 0.9 | 12.7 | 12.6 | -7.14*
CCN(CC)c1ccc(NC(=O)COC(=O)c2ccc3ccccc3n2)cc1 | 1 | 0.8 | 22.7 | 2.2 | -0.301
CCC(=O)Nc1cccc2c1C(=O)N(C)C2=O | nt | nt | nt | nt | 0.283
CCC1(c2cccc(Cl)c2)NC(=O)N(Cc2cc(C(=O)OC)c(C)o2)C1=O (stereo not given) | 1 | 0.4 | 62.2* | -0.4 | -5.54*
O=C(NCc1cccnc1)c1ccc(CN2CCc3ccccc3C2)cc1 | nt | nt | nt | nt | 0.419
Cn1c(=O)c2c(nc(NCc3ccco3)n2C/C=C/c2ccccc2)n(C)c1=O | 0.7 | 0.3 | 73.6* | 25.7 | -1.49
COCCn1c(C)cc(C(=O)COC(=O)c2ccc(NC(=O)CC#N)cc2)c1C | 1.1 | 1 | -3.1 | -13.0 | 0.0782
O=C1C(C=NCc2ccncc2)=C(O)c2ccccc21 | 0.2 | 0.2 | 75.9* | 84.6* | 1.63
COc1cnn(-c2ccccc2)c(=O)c1SCc1ccc(Cl)cc1Cl | 0.5 | 0.3 | 67.2* | 47.0 | -4.05*
CCC1CCCCN1Cc1cc(OC)c(O)c([N+](=O)[O-])c1 (stereo not given) | 1.1 | 1.1 | -9.5 | -6.7 | 0.0608
Cc1ccccc1CSc1nccn1-c1ccccc1 | 0.4 | 0.2 | 81.6* | 57.4* | -3.59
CCCCOn1c(C)c(C(=O)OCC)c2c3nonc3ccc21 | nt | nt | nt | nt | -2.67
Cc1nc(CCN2C(=O)c3ccccc3C2=O)n[nH]1 | 0.9 | 1 | -1.2 | 5.6 | 0.0343
COc1cccc(NS(=O)(=O)CC23CCC(CC2=O)C3(C)C)c1 (stereo not given) | 0.9 | 0.4 | 58.8* | 6.2 | 0.0115
Cc1oc(-c2ccccc2)nc1Cn1cccc1C1=NC(c2ccccc2)CO1 (stereo not given) | 0.2 | 0.2 | 84.2* | 82.0* | -5.64*
O=C(CN1C(=O)COc2ccccc21)NCc1ccccn1 | 1 | 1 | 1.1 | 0.9 | 0.86
CCOC(=O)Nc1cccc(Cl)c1C | 1 | 0.9 | 9.3 | -2.6 | 0.047
CCOC(=O)c1[nH]nc(-c2c(O)cc(C)cc2O)c1-c1csc(C)n1 | 0.9 | 0.8 | 22.8 | 11.3 | 0.169
CCSc1nnc(NC(=O)CCn2c(=O)oc3ccccc32)s1 | nt | nt | nt | nt | -0.657
COc1ccc(S(=O)(=O)Cc2ccc(C(=O)NCc3ccc(F)cc3)o2)cc1 | 0.4 | 0.8 | 18.2 | 63.6* | nt
O=C(CSc1nnnn1C1CCCCC1)NCCc1ccccc1 | 0.9 | 0.9 | 9.3 | 14.9 | 1.62
CCc1ccc(C(=O)CCC2CCCCC2=O)cc1 (stereo not given) | 0.9 | 0.6 | 40.4 | 10.0 | -1.25
CC(C)(C)NC(=O)c1cccc(NC(=O)CSc2ccccc2)c1 | 0.7 | 1 | 3.7 | 34.8 | -0.308
C#CCn1cnc2c(cnn2-c2ccc(C)c(C)c2)c1=O | 0.7 | 0.4 | 64.2* | 27.4 | 0.399
